Test results as given in PubChem BioAssay.
Active and inactive are the calls of the source.

Tests used:
[1] = binders of probe aFSTL3 on microarray, primary screen, stem cell growth factor project, biochemical, small-molecule microarray, fluorescence 635/667 (AID 1064); settings: higher = more signal;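 also: measures binding of the biotinylated anti-FSTL3 antibody to printed compounds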
[2] = binders from COS7 lysate, DM2A8 probe, primary screen, torsin A project, cell lysate, small-molecule microarray, fluorescence 635/667 (AID 1065); settings: higher = more signal, COS7 lysate expressing mutant human TOR1A
[3] = binders of probe aFGF2 on microarray, primary screen, stem cell growth factor project, biochemical, small-molecule microarray, fluorescence 635/667 (AID 1067); settings: higher = more signal;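 also: measures binding of biotinylated aFGF2 protein to printed compounds on slides; z-score merges feature fluorescence and signal-to-noise across triplicate slides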
[4] = binders of probe aFGF10 on microarray, primary screen, stem cell growth factor project, biochemical, small-molecule microarray, fluorescence 635/667 (AID 1071); settings: higher = more signal;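 also: score merges 667 nm spot intensity and signal to noise from triplicate slides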
[5] = molecular target: Neurogenic locus notch homolog protein 2 (Homo sapiens) (UniProt Q04721); experiment: Notch2 binders on small-molecule microarrays, primary screen, biochemical, small-molecule microarray, 635 nm fluorescence, stem cell growth factors (AID 1073); settings: Notch2 binding, higher = more signal
[6] = molecular target: Pro-neuregulin-1, membrane-bound isoform (Homo sapiens) (UniProt Q02297); experiment: NRG1 binders on small-molecule microarrays, primary screen, psychiatric disease protein project, biochemical, small-molecule microarray, fluorescence 635/667 (AID 1075); settings: NRG1 binding, 635 nm fluorescence, higher = more signal;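 also: score combines 667 nm spot fluorescence with signal to noise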
[7] = test system: Neuregulin-1 EGF-like domain; experiment: binders of neuregulin-1 EGF-like domain, primary screen, biochemical, small-molecule microarray, 635 nm fluorescence (AID 1081); settings: small-molecule microarray binding, higher = more signal;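 also: binding of the protein to compounds printed on small-molecule microarray slides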
[8] = FRG1 promoter luciferase signal modulators, primary screen, FRG1 inhibition for FSHD, cell-based, C2C12 myotubes, firefly/Renilla luciferase, luminescence (AID 1084); settings: higher = more signal, called active from +8 up or from −8 down
[9] = binders of probe aFST on microarray, primary screen, stem cell growth factor project, biochemical, small-molecule microarray, fluorescence 635/667 (AID 1086); settings: higher = more signal;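 also: score merges 667 nm fluorescence with signal-to-noise of each printed compound spot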
[10] = binders of probe aHhip on microarray, primary screen, stem cell growth factor project, biochemical, small-molecule microarray, fluorescence 635/667 (AID 1087); settings: higher = more signal;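 also: score merges spot fluorescence at 667nm with spot signal to noise ratio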
[11] = test system: PRMT1 (protein arginine N-methyltransferase 1); experiment: PRMT1 binders on small-molecule microarrays, primary screen, biochemical, small-molecule microarray, 635 nm fluorescence (AID 1088); settings: small-molecule microarray binding, higher = more signal;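 also: binding of Prmt1 protein to compounds spotted on small-molecule microarray slides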
[12] = yeast growth modulation, basal conditions, primary screen, YJM789 clinical isolate, OD600, 24 h (AID 1089);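 also: growth of clinical yeast isolate S. cerevisiae YJM 789 seeded 1000 cells per well; test concentration not given here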; settings: S. cerevisiae YJM789 growth, higher = more signal, called active from +8 up or from −8 down
[13] = fission yeast growth modulation, primary screen, strain 972, OD600, 24 h, no modulator (AID 1090);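 also: basal condition with compound alone and no growth modifier present; test concentration not given here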; settings: S. pombe 972 growth, higher = more signal, called active from +8 up or from −8 down
[14] = S. cerevisiae growth modulation with rapamycin, primary screen, strain BY4716, OD600, 96 h (AID 1091); settings: higher = more signal, called active from +8 up or from −8 down; also: test concentration not given here
[15] = molecular target: Torsin-1A-interacting protein 2 (Homo sapiens) (UniProt Q8NFQ8); experiment: LULL1 binders on small-molecule microarray, primary screen, cell lysate, human LULL1 lysate, 635/667 nm fluorescence (AID 1092); settings: hLULL1 lysate binding, 635 nm fluorescence, higher = more signal;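 also: probe is lysate of COS7 cells overexpressing human LULL1; score merges per-feature 667 nm fluorescence with signal-to-noise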
[16] = E. coli growth modulation, two-sided OD650, primary screen, E. coli filamentation project, strain DRC41, 24 h (AID 1093); settings: OD650, 24 h, higher = more signal, called active from +8 up or from −8 down;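 also: MC1000 strain lacking acrAB efflux and sulA so SOS filamentation is blocked; test concentration not given here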
[17] = small-molecule microarray binders of probe aLefty2, primary screen, biochemical, biotinylated probe, 635/667 nm fluorescence (AID 1094); settings: higher = more signal;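 also: score merges spot fluorescence near 667 nm with spot signal-to-noise ratio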
[18] = test system: Noggin (protein binding on small-molecule microarray); experiment: Noggin binders on small-molecule microarray, primary screen, biochemical, 635/667 nm fluorescence (AID 1095); settings: 635 nm fluorescence, higher = more signal;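 also: score merges 667 nm feature fluorescence with signal to noise over triplicate slides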
[19] = molecular target: Neurogenic locus notch homolog protein 3 (Homo sapiens) (UniProt Q9UM47); experiment: NOTCH3 binders on small-molecule microarray, primary screen, biochemical, 635/667 nm fluorescence (AID 1096); settings: NOTCH3 binding, 635 nm fluorescence, higher = more signal
[20] = small-molecule microarray binders of probe aEGFR, primary screen, biochemical, biotinylated probe, 635/667 nm fluorescence (AID 1097); settings: higher = more signal;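 also: probe is a biotinylated anti-EGFR antibody binding compounds printed on slides; score combines fluorescence near 667 nm and signal to noise of each spot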

Chain of Pro-neuregulin-1, membrane-bound isoform (Homo sapiens) (Q02297 whole entry, looked up, the tested form may be a part, canonical isoform): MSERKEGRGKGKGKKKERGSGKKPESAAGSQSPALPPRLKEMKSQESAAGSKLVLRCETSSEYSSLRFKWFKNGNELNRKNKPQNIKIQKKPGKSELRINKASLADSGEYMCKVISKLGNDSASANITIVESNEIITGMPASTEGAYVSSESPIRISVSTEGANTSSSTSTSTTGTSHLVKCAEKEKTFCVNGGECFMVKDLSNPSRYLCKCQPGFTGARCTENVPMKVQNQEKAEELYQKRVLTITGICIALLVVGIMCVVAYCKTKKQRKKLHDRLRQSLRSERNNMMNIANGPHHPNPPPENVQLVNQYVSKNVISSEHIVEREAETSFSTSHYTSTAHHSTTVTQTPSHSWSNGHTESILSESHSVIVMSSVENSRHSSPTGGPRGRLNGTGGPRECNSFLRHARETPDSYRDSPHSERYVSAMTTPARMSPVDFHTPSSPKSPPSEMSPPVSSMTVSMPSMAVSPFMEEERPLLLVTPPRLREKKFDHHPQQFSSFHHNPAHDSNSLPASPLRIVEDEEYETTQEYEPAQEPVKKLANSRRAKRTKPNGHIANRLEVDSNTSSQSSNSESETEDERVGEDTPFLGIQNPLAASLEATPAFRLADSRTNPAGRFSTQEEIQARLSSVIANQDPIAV
Chain of Neurogenic locus notch homolog protein 2 (Homo sapiens) (Q04721 whole entry, looked up, canonical isoform): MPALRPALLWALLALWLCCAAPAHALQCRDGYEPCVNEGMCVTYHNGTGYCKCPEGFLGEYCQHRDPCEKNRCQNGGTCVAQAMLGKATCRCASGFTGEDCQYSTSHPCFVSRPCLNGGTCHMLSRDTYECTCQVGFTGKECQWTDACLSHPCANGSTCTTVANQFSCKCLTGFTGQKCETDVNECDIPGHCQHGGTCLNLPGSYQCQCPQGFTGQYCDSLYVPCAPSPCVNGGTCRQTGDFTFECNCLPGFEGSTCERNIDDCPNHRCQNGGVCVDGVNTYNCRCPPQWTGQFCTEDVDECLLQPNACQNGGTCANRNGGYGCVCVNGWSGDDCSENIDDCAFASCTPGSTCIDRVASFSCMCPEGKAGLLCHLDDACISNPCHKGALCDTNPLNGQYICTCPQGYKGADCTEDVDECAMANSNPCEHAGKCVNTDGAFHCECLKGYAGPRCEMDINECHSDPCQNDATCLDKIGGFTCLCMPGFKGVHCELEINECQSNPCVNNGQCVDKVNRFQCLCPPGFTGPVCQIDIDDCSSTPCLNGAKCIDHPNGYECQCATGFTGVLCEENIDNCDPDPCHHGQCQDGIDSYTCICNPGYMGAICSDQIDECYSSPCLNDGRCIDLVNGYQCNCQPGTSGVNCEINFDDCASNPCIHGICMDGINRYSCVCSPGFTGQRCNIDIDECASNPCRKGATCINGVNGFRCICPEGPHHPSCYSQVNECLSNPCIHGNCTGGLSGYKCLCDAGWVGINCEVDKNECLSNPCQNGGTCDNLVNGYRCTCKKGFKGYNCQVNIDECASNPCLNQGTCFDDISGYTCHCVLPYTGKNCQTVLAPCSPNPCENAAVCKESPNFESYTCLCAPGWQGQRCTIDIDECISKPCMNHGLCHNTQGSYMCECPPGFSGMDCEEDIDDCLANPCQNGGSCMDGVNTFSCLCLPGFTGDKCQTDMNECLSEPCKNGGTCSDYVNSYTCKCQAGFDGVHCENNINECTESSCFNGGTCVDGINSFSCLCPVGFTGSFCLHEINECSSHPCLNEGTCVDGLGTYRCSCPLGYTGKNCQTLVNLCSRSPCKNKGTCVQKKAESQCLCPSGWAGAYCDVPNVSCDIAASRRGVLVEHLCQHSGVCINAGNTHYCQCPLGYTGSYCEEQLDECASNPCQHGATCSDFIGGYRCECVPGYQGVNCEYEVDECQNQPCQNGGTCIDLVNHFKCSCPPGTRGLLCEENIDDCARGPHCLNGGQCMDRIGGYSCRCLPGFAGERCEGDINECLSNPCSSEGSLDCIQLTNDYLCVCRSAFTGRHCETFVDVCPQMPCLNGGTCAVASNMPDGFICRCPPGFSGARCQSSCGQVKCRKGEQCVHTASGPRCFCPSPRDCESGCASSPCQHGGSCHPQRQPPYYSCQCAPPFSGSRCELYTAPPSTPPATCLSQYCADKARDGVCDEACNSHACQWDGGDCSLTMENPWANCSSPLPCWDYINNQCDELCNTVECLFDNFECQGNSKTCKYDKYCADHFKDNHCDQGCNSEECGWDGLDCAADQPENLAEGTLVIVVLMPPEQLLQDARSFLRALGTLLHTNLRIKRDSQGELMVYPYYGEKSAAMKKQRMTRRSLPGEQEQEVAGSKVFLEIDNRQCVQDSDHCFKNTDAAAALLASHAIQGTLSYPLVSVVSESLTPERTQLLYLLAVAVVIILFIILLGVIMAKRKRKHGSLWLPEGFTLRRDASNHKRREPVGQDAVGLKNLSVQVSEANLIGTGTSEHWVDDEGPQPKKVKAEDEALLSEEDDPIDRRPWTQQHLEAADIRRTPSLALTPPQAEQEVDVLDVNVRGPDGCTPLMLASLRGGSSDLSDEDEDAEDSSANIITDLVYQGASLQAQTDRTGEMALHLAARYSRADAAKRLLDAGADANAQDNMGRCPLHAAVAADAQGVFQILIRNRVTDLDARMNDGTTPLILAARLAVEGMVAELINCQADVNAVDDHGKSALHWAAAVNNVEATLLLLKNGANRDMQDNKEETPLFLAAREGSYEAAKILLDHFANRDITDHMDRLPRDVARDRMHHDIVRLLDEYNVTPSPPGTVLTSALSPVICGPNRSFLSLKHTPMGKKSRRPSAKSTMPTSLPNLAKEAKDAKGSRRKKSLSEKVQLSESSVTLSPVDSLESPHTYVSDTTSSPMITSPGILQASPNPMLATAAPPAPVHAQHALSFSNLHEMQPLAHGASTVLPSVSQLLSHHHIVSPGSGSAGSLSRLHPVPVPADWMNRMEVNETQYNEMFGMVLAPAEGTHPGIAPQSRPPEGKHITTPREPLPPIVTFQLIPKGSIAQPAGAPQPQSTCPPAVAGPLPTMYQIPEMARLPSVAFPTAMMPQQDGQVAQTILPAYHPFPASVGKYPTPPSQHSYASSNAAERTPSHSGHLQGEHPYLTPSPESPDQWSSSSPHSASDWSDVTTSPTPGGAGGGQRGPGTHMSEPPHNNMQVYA
Chain of Torsin-1A-interacting protein 2 (Homo sapiens) (Q8NFQ8 whole entry, looked up): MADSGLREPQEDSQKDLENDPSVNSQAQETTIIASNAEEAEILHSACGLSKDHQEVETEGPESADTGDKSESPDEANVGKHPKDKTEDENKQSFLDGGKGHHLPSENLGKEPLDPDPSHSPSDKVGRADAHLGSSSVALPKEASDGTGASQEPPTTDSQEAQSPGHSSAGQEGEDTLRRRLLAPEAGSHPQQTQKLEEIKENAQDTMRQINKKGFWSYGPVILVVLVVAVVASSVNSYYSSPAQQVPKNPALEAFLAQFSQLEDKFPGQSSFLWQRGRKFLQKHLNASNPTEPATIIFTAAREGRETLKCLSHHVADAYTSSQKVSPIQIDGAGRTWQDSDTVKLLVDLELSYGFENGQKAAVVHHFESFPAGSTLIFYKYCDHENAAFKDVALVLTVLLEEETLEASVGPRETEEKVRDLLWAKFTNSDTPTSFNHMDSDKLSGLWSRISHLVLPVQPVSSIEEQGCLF

Structure (SMILES)	composite z-score [1]	composite z-score [2]	composite z-score [3]	composite z-score [4]	composite z-score [5]	composite z-score [6]	composite z-score [7]	z-score [8]	composite z-score [9]	composite z-score [10]	composite z-score [11]	z-score [12]	z-score [13]	z-score [14]	composite z-score [15]	z-score [16]	composite z-score [17]	composite z-score [18]	composite z-score [19]	composite z-score [20]
CCOC(=O)C1=CC[C@@H](c2ccc(N(CC)CC)cc2)N(S(=O)(=O)c2ccc(C)cc2)[C@H]1c1ccc([N+](=O)[O-])cc1	0.709	-0.346	-0.0336	-0.865	-0.398	0.722	0.722	-0.162 (inactive)	0.0676	-0.0237	0.554	-0.673 (inactive)	0.0534 (inactive)	2.76 (inactive)	2.29	-0.532 (inactive)	0.415	-0.796	0.206	-0.0688
Cc1ccc(S[C@]2(C(=O)NCCN3CCOCC3)CC(=O)N(C3Cc4ccccc4C3)[C@@H]2c2ccc(CO)cc2)cc1	-0.108	1.32	-0.0825	-0.168	-0.746	1.72	1.27	-0.611 (inactive)	0	-0.0994	1.42	-0.432 (inactive)	-0.291 (inactive)	-0.0611 (inactive)	2.77	0.7 (inactive)	-0.0928	-1.11	-0.521	-0.222
COc1ccc([Si](C)(C)[C@H]2[C@H](CC(=O)N3CCC[C@H]3CO)O[C@@]3(C(=O)N(Cc4ccc(N5C(=O)c6cccc7cccc5c67)cc4)c4ccccc43)[C@@H]2C)cc1	-0.276	0.623	-0.071	0.751	0.517	0.916	0.804	-4.19 (inactive)	0.361	-0.221	1.54	-0.631 (inactive)	0.363 (inactive)	-0.403 (inactive)	2.5	0.965 (inactive)	-0.057	1.11	1.13	0.0333
NC(=O)NCC#Cc1ccc2c(c1)[C@]1(C(=O)N2)[C@H](c2ccc(OCCO)cc2)N2[C@H](c3ccccc3)[C@H](c3ccccc3)OC(=O)[C@H]2[C@@H]1C(=O)N1CCCCCCC1	3.57	0.48	0.943	1.2	1.53	1.74	0.955	-0.154 (inactive)	3.04	3.79	1.09	1.57 (inactive)	1.43 (inactive)	3.66 (inactive)	3.3	-0.53 (inactive)	1.73	1.88	1.04	1.06
COc1ccc([Si](C)(C)[C@@H]2[C@@H](CCO)O[C@]3(C(=O)N(Cc4ccccc4)c4ccc(N5C(=O)COc6ccccc65)cc43)[C@H]2C)cc1	-0.169	0.217	-0.0973	0.2	0.128	0.666	1.05	-0.409 (inactive)	0.17	-0.0994	1.39	1.56 (inactive)	0.504 (inactive)	9.67 (active)	1.74	2.61 (inactive)	-0.0511	1.09	0.624	-0.187
CCCCC(=C=CC[C@H](O)c1ccccc1OCCO)C[C@H](O)c1ccccn1	-0.0078	1.07	-0.116	-0.0673	-0.285	0.466	0.376	-1.38 (inactive)	0.0552	-0.456	1.13	0.27 (inactive)	-0.132 (inactive)	0.0422 (inactive)	0.0266	1.3 (inactive)	-0.0699	0.939	0.0956	-0.179
C=CCN1C(=O)[C@@]2(O[C@@H](CCO)[C@H]([Si](C)(C)c3ccc(OC)cc3)[C@H]2C)c2cc(NC(=O)[C@H](C)O)ccc21	-0.0083	0.558	-0.0243	1.03	0.503	0.915	1.1	-0.737 (inactive)	0.005	-0.169	1.54	0.988 (inactive)	-1.64 (inactive)	-0.0361 (inactive)	3.15	0.571 (inactive)	-0.0622	0.959	0.759	-0.0485
COCCCNC(=O)[C@]1(CCS(=O)(=O)c2ccccc2)N=C(c2ccc(OCCCO)cc2)O[C@@H]1c1ccccc1	-0.0225	1.05	0.124	0.786	1.57	2.12	1.22	-1.91 (inactive)	1.26	-0.166	1.54	-0.575 (inactive)	0.127 (inactive)	0.0389 (inactive)	3.74	0.697 (inactive)	0.255	0.712	1.11	0.141
C=C(C)[C@@H]1CC=C(C(O)C2C=CC3C(=O)N(C4CCCCC4)C(=O)C3N2Nc2ccc(OC)cc2)CC1 (stereo not given in full)	-0.128	0.103	0.156	0.594	1.45	1.2	1.02	0.0512 (inactive)	1.32	-0.41	1.55	0.188 (inactive)	0.707 (inactive)	0.785 (inactive)	3.27	-0.357 (inactive)	-0.0009	0.593	1.07	-0.0034
CCCC=C(CCC)[C@@H](NC(=O)Cc1ccccc1)c1ccc(C(=O)OC)cc1	1.22	-0.0985	0.254	0.536	1.13	0.807	0.606	-0.26 (inactive)	0.94	3.03	0.658	0.761 (inactive)	0.847 (inactive)	0.762 (inactive)	1.54	-0.556 (inactive)	1.1	0.234	0.505	0.577
COC(=O)[C@@]1(Cc2ccccc2)[C@H]2c3cc(C(=O)N4CCCC4)n(Cc4ccc(OC(F)(F)F)cc4)c3C[C@H]2CN1C(=O)c1ccccc1	1.38	-0.277	0.337	0.42	1.72	1.62	1.18	0.705 (inactive)	1.73	0.405	0.325	1.54 (inactive)	1.5 (inactive)	3.42 (inactive)	3.29	-1.43 (inactive)	0.961	0.0283	1.04	0.647
C[N+](C)(C)CCCCNC(=O)[C@H]1C[C@H]2C(=O)NCC(=O)N2[C@H]1c1ccc(O)cc1	-0.392	1.83	-0.0466	1.12	0.943	0.584	1.38	0.0635 (inactive)	0.383	-0.156	1.46	-0.826 (inactive)	0.0918 (inactive)	-1.71 (inactive)	1.84	0.509 (inactive)	0.0823	2.01	1.04	0.154
CC(C)(C)OC(=O)CC[C@]1(C(=O)N2CCCCC2)N=C(c2ccc(OCCCO)cc2)O[C@H]1c1ccccc1CN=[N+]=[N-]	-0.193	1.29	0.347	1.14	1.65	1.89	1.38	-2.88 (inactive)	0.821	-0.574	1.54	-4.42 (inactive)	-0.736 (inactive)	-0.279 (inactive)	3.67	2.1 (inactive)	0.694	0.743	1.05	0.314
C=CCOC(=O)[C@@H]1[C@H]2C(=O)O[C@H](c3ccccc3)[C@H](c3ccccc3)N2[C@H](c2ccc(OCCOC(=O)[C@H]3C[C@H]4C(=O)N[C@@H](Cc5ccccc5)C(=O)N4[C@H]3c3cccc(OCCO)c3)cc2)[C@@]12C(=O)Nc1ccc(I)cc12	0.014	0.548	-0.0512	0.957	1.09	0.0935	1.31	2.41 (inactive)	0.56	-0.186	1.53	2.59 (inactive)	-2.26 (inactive)	0.874 (inactive)	1.93	-1.07 (inactive)	-0.193	1.59	1.03	0.276
C=CCC(OC(C)=O)[C@@H]1[C@@H](N(Cc2cccc3ccccc23)C(=O)c2ccc(C)cc2)c2cc(OCCCO)ccc2N1C(=O)c1ccc2ccccc2c1 (stereo not given in full)	-0.0181	0.0379	-0.152	0.409	0.145	-0.126	-0.163	-1.8 (inactive)	0.137	0.0695	0.377	-0.844 (inactive)	0.148 (inactive)	-0.302 (inactive)	1.19	0.649 (inactive)	-0.0574	0.684	0.103	-0.0432
CCCC[C@H]1OB(O)C[C@H]2C1=C(COc1ccccc1)Cn1c(=O)n(-c3ccccc3)c(=O)n12	-0.211	0.556	-0.145	0.279	0.403	1.01	0.77	-0.971 (inactive)	0.415	-0.164	0.905	0.54 (inactive)	-4.94 (inactive)	0.59 (inactive)	2.24	-0.298 (inactive)	-0.116	0.836	0.733	-0.0947
CO[C@H]1O[C@H](CO)[C@@H](OC(=O)c2ccc(Br)cc2)[C@@H]2OC(=O)[C@H](Cc3cccc(Br)c3)C/C=C/C[C@@H](Cc3cccc(Br)c3)C(=O)O[C@@H]12	0.174	0.665	0.0376	1.12	1.43	1.43	1.06	0.374 (inactive)	0.551	0.319	1.47	-0.73 (inactive)	0.16 (inactive)	-0.0347 (inactive)	1.08	-0.972 (inactive)	0.0717	0.553	1.04	0.158
C=CC[C@]1(C(=O)N2CCOCC2)N=C(c2ccc(OCCCO)cc2)O[C@H]1c1ccccc1CN=[N+]=[N-]	-0.0635	1.3	0.103	1.04	1.54	1.77	1.3	-1.34 (inactive)	1.99	0.28	1.53	-0.819 (inactive)	-1.63 (inactive)	-0.119 (inactive)	3.49	0.191 (inactive)	0.0503	1.57	1.05	-0.0111
